Screening results as filed in PubChem.
Tau fibril FP: tau fibrillization inhibition (FP) | K18 P301L tau heparin fibrillization, Alexa594 FP, 6 h | Potency, µM (top dose mostly 57.7 µM), without a hit: at the highest dose activity, negative = inhibition, usual class: inhibitors | actives 0.39% (n = 280,000) | AID 1468; further: nearly all actives have a fitted effect of over 55% in size
Target sequence (P10636 561-689 P618L limits assumed): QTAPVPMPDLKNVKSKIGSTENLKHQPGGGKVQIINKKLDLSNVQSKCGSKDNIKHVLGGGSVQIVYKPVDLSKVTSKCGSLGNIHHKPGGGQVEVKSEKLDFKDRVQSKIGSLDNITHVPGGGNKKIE
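K18 P301L tau (15 uM unlabeled/0.24 uM Alexa 594-labeled, final) + compound + heparin 20 uM final; 100 mM NaOAc pH 7; 6 hr 37 C; ThT 30 uM final added, 1 hr RT; FP ex 555/em 632 nm.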
Tau fluor cs: counter-screen for tau fibril formation inhibitors; tau K18 P301L Alexa594 fluorescence, heparin fibrillization; Potency, µM (titrated, usually from 57.7 µM), inactives show at the highest dose activity change, negative = decrease; actives 0.93% (n = 280,000); AID 1463; further: nearly all actives have a fitted effect of over 55% in size
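Human K18 P301L tau (15 uM unlabeled plus 0.24 uM Alexa 594-labeled, final) in 100 mM sodium acetate pH 7 was mixed with compound and 20 uM heparin and incubated 6 hr at 37 C.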
NPSR antagonist: neuropeptide S receptor (human) antagonism, cAMP; actives 1% (n = 220,000); CHO-NPSR cells, cAMP TR-FRET, antagonist mode; AID 1461; Potency, µM (top dose mostly 38.3 µM), for the others: at the highest dose activity change, negative = inhibition, hits mostly inhibitors; further: nearly all actives have a fitted effect of over 50% in size
Tau ThT inhib: blocks human tau fibril formation measured by thioflavin T; P10636; recombinant tau K18 P301L (four-repeat tau fragment), heparin-induced fibrillization, ThT fluorescence; Potency, µM (doses to about 57.4 µM), inactives show at the top dose activity, negative = inhibition, most hits filed as inhibitors; actives 2.1% (n = 270,000); further: nearly all actives have a fitted effect of over 55% in size
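Aggregation was driven by heparin (20 uM final) acting on recombinant tau […] bearing P301L in 100 mM sodium acetate pH 7; fibrils were detected with Thioflavin T.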
ALDH1A1 inh: ALDH1A1 (human) enzyme inhibition; actives 7.3% (n = 220,000); AID 1030; Purified ALDH1A1, NADH fluorescence, propionaldehyde substrate; Potency, µM (titrated, usually from 75.3 µM), for the others: top-dose activity, negative = inhibition, usual class: inhibitors; active means well fitted inhibition curve with a large enough effect, not every such curve was filed as active; inconclusive means small, poorly fitted or top-dose-only effect, or another doubt; inactive means no such curve, though single readings can be large or run the other way;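 further: plate controls were no enzyme wells and a reference inhibitor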
Target sequence (P00352 whole entry, looked up): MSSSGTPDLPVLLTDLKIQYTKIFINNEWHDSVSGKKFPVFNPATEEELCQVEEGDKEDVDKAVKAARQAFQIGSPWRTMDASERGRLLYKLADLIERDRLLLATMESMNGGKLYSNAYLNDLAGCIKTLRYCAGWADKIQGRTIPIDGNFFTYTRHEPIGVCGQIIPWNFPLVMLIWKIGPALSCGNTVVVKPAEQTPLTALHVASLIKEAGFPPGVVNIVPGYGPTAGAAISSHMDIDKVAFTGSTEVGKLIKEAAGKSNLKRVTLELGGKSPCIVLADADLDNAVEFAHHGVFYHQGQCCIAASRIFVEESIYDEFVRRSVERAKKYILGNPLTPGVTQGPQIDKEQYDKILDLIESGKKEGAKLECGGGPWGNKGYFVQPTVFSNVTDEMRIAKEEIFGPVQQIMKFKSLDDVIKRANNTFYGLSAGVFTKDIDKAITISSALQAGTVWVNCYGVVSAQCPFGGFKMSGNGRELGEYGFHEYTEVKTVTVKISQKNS
HPGD block: inhibitors of human 15-hydroxyprostaglandin dehydrogenase (HPGD); purified HPGD, NADH fluorescence kinetic, PGE2 substrate; AID 894; Potency, µM, inactives show at the highest dose activity change, negative = inhibition, hits mostly inhibitors; actives 4.3% (n = 150,000); P15428; active means well fitted inhibition curve with a large enough effect, not every such curve was filed as active; inconclusive means small, poorly fitted or top-dose-only effect, or another doubt; inactive means no such curve, though single readings can be large or run the other way
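20 nM HPGD preincubated 15 min at room temperature with compound in 50 mM Tris-HCl pH 8, 0.01% Tween 20. Started with 1 mM NAD+ and 30 uM prostaglandin E2; NADH fluorescence (360/450 nm) read 5 times over 30-s intervals, last minus first.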
* hit, by the source's call; ? = inconclusive; . = no result shown; [ ] = dose if it differs, or a comment. Compounds with a hit are over-represented: about 9.5% of the library has one in this group of screens. Unless noted, the call rests on the fitted dose curve; in most records, active means well fitted curve in the direction sought with a large enough effect; inconclusive means small, poorly fitted or top-dose-only effect, or another doubt; inactive means no such curve, though single readings can be large; an effect the other way counts as inactive or inconclusive. Unless noted, on the % scale 0 is the no-effect control and ±100 the full control effect; potency means the concentration at half of the fitted maximal effect.

SMILES	Tau fibril FP	Tau fluor cs	NPSR antagonist	Tau ThT inhib	ALDH1A1 inh	HPGD block
O=C(Nc1ccc(Cl)cc1Cl)NC1CCN(S(=O)(=O)c2ccc(F)cc2)CC1	25.1µM*	?	?	.	.	.
CC(C)c1ccc(/C=C2\Oc3c(ccc(O)c3CN3CCN(C)CC3)C2=O)cc1	7.9%	-16.4%	10µM*	12.2%	-2.2%	.
COc1ccc(CCNC(=O)c2ccc(-c3cccc([N+](=O)[O-])c3)o2)cc1OC	11.9%	?	-17.1%	?	12.6µM*	.
Cc1ccc(S(=O)(=O)Oc2ccc(/C=C(/NC(=O)c3ccccc3)C(=O)O)cc2)cc1	5.2%	1.3%	13.8%	-0.4%	12.6µM*	.
COc1ccccc1NC(=O)C1=C(C)NC(=O)NC1c1ccccc1[N+](=O)[O-] (stereo not given)	-14.6%	-23.1%	-17.5%	?	?	.
Cc1ccc(Cn2c(CCNC(=O)c3cccc(C)c3)nc3ccccc32)cc1	-2.0%	-18.0%	.	?	.	.
O=C(OC1CCc2ccccc2C1=O)c1ccccc1O (stereo not given)	?	?	-28.0%[46.1 µM]	25.1µM*	?	-19.2%
Cn1cc(-c2cc3n(n2)CCC(=O)N3CC(=O)O)c2ccccc21	-0.9%	-7.7%	.	-8.7%	.	.
Cc1ccc(C2C(C#N)=C(N)SC(N)=C2C#N)cc1	-7.9%	?	23.0%[46.1 µM]	?	22.4µM*	-16.4%
COc1cc(/C=C/C(=O)N2CCC=CC2=O)cc(OC)c1OC	?	-21.3%	.	8.91µM*	10µM*	-24.3%
Cc1ccccc1C1CC(=O)Oc2ccc(O)cc21 (stereo not given)	-11.0%[126 µM]	-22.9%[126 µM]	.	?	20µM*	28.2µM*
CCOc1ccc(C(=O)CCN2CCCCCC2)cc1	?	14.2%	-8.2%[46.1 µM]	?	0.0631µM*	-14.3%
CN(Cc1c(C(=O)N(C)Cc2ccccc2)nc2ccccn12)CC1Cc2ccccc2O1 (stereo not given)	-3.3%	-11.6%	-13.5%	-9.8%	14.1µM*	.
Cc1cccc(NC(=S)Nc2ccccn2)c1C	-8.4%	2.2%	4.4%[46.1 µM]	4.0%	?	-2.8%
O=C(Nc1ccccc1)Nc1ccc(Cl)c([N+](=O)[O-])c1	?	11.2µM*[quencher]	-31.0%	?	-3.4%	-6.4%
Cc1ccc(C(=O)NN2C(=O)C3C4C=CC(C4)[C@@H]3C2=O)cc1 (stereo not given in full)	9.7%	-1.3%	9.3%	.	.	.
CCn1c(CSc2nc(C)cc(C)n2)nnc1SCC(=O)N1CCCc2ccccc21	-7.3%	-2.0%	-18.8%[46.1 µM]	-8.9%	?	-15.5%
CC1=NN(c2ccccc2)C(=O)/C1=C\c1ccc(Oc2ccc([N+](=O)[O-])cc2[N+](=O)[O-])cc1	?	14.1µM*[quencher]	-9.9%	14.1µM*	8.91µM*	8.91µM*
COc1ccc(OC2C=CC(c3ccccc3)OC2CO)c(C(C)(C)C)c1 (stereo not given)	-0.5%[11.6 µM]	-19.8%[11.6 µM]	.	-9.9%[11.5 µM]	13.5%[13.5 µM]	.
Cc1cc2ccccn2c1C(=O)c1ccc(N/N=C/c2ccc(C(=O)O)cc2)c([N+](=O)[O-])c1	-6.4%	-27.8%	-46.8%	3.16µM*	.	.
CCc1ccc(-n2nc(C)c3c(C)cc(=O)n(CC(=O)Nc4cc(C)ccc4C)c32)cc1	-7.4%	1.3%	.	3.5%	.	.
c1ccc(CCCNc2nnnc3ccccc23)cc1	.	.	.	.	-2.9%[13.5 µM]	-4.7%
O=C(c1ccccc1)c1cc2c(cc1[N+](=O)[O-])OCCO2	2.5%	-18.9%	6.3%	-10.6%	?	.
O=c1oc2ccccc2c(NCc2ccc(Cl)cc2)c1[N+](=O)[O-]	-7.6%	-21.2%	-12.0%	.	.	.
O=c1cc2oc3cc(O)c(O)cc3c(-c3ccccc3O)c-2cc1O	12.6µM*	?	11.3%[7.67 µM]	2.51µM*	.	.
SMILES	Tau fibril FP	Tau fluor cs	NPSR antagonist	Tau ThT inhib	ALDH1A1 inh	HPGD block
O=c1cc(CN2CCN(c3ccccc3O)CC2)nc2sccn12	8.8%	-3.8%	-9.5%[46.1 µM]	-18.4%	25.1µM*	?
C=CC(C1=CC(=O)C(OC)=CC1=O)c1ccccc1 (stereo not given)	20µM*	14.1µM*[quencher]	.	15.8µM*	22.4µM*	?
O=C(c1cccc(C(F)(F)F)c1)N1CCN(c2cc(=O)[nH]nc2-c2ccccc2)CC1	-6.0%	-4.8%	-12.1%[46.1 µM]	5.2%	2.99µM*	23.1%
Cc1nc(-c2cccnc2)sc1CCNS(=O)(=O)c1ccc(F)cc1	-2.7%	-11.8%	.	-11.1%	.	.
Cc1c2cc[n+](CCN3CCCCC3)cc2c(C)c2c1[nH]c1ccc(O)cc12	.	.	.	.	6.5%[13.5 µM]	-5.0%
COc1ccc(S(=O)(=O)NCC(c2ccco2)N2CCN(c3ccc(F)cc3)CC2)cc1C (stereo not given)	0.5%	?	.	-6.8%	.	.
CC(C)Cn1nnnc1S(=O)(=O)Cc1ccccc1	?	-1.2%	.	-4.8%	10.9%	-8.3%
C=C(C(=O)OC)C(NC(=O)OC)c1ccccc1 (stereo not given)	-17.8%	-20.9%	.	-8.5%	4.4%	-6.8%
CO[C@@H]1/C=C\O[C@]2(C)Oc3c(C)c(O)c4c(O)c(cc(O)c4c3C2=O)NC(=O)/C(C)=C\C=C/[C@H](C)[C@@H](O)[C@H](C)[C@H](O)C(C)[C@H](OC(C)=O)[C@@H]1C (stereo not given in full)	.	.	.	.	-6.2%[13.5 µM]	-12.6%
CCc1ccc(C2CC(=O)c3c([nH]c(C(=O)OC4CCCCCC4)c3C)C2)cc1 (stereo not given)	-0.8%	3.2%	.	1.5%	.	.
COc1cc(/C=C2/SC(=O)NC2=O)ccc1Oc1ccc([N+](=O)[O-])cc1[N+](=O)[O-]	-7.3%	?	12.6µM*	15.8µM*	.	.
Oc1ccccc1-c1nc(/C=C/c2ccccc2)nn1-c1ccccc1	-17.3%	?	-35.2%	-11.7%	?	?
Cc1cccc(CS(=O)(=O)Cc2ccc(C(=O)NCc3ccc(F)cc3)o2)c1	-0.2%	-13.3%	.	-7.7%	.	.
CC(=O)Nc1ccc(NC(=O)c2cc(CN3CCCC3)on2)cc1	6.5%	-2.3%	.	-6.4%	.	.
O=C(Cn1cc(C(F)(F)F)ccc1=O)N1CCN(S(=O)(=O)c2ccccc2)CC1	-8.0%	2.0%	-8.4%[46.1 µM]	-2.3%	5.7%	-11.8%
O=C(COC(=O)c1cc(-c2cccs2)nc2ccccc12)c1ccc(Br)cc1	?	-7.4%	.	-0.7%	.	.
CC1=NN(c2ccccc2)C(=O)C1C=Nc1ccc(N(C)C)cc1 (stereo not given)	4.9%	?	-32.3%	7.94µM*	.	.
Cn1nnc2c(NCc3ccc(Cl)cc3)ncnc21	-1.5%	1.9%	.	-2.6%	.	.
Cc1cn(C2OC(COC(=O)c3ccccc3)C(OC(=O)c3ccccc3)C2OC(=O)c2ccccc2)c(=O)[nH]c1=O (stereo not given)	-0.4%	-11.5%	-15.0%	-9.5%	11.6%	-11.8%
CC(=C\c1ccco1)/C=C1/SC(=S)N(CC(=O)O)C1=O	?	?	-17.2%	3.98µM*	.	.
